# Measurements reported in PubChem BioAssay (Tox21).
# Values joined by “and” are separate entries in the source; they are usually repeats but may differ in a detail not shown here. Identical values can stand only once. Unmarked numbers belong to inactive results. Results filed as inconclusive are left out. A call without a number means that no potency is given here. A structure can be active in one record and inactive in another. Active and inactive are the calls of the source. Unless noted, calls follow the shape of the dose curve; as a rule, active = well fitted curve in the direction sought with a large enough effect in the repeat runs; inconclusive = weak or mixed curves; inactive = no such curve, though single readings can be large; an effect the other way counts as inactive or inconclusive.
# How the values were obtained:
# [1] = qHTS assay to identify small molecule antagonists of the androgen receptor (AR) signaling pathway using the MDA cell line in the presence of 0.5 nM R1881 - cell viability counter screen (AID 1259242); also: nearly all actives have a fitted effect of over 45% in size
# How it was run: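 MDA-kb2 cells (human breast carcinoma, stably carrying MMTV-luciferase reporter) were exposed to compounds with 0.5 nM R1881 (final) for 16 hr at 37C, 0% CO2; viability then read as live-cell protease fluorescence (CellTiter-Fluor, 30 min) in the same wells.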
# [2] = target: Estrogen receptor (Homo sapiens) (UniProt P03372); assay: qHTS assay to identify small molecule antagonists of the estrogen receptor alpha (ER-alpha) signaling pathway using the BG1 cell line in the presence of 0.1 nM 17-beta-estradiol (AID 1259244); also: nearly all actives have a fitted effect of over 50% in size; also: potency is read from the fitted curve at half-maximal effect
# How it was run: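 VM7Luc4E2 cells (endogenous full-length ER-alpha, stable 4xERE-luciferase) were grown 5 days in phenol red-free medium with charcoal-stripped FBS, then exposed 22 h at 37C to compounds plus 0.1 nM (final) 17beta-estradiol; ONE-Glo luminescence read-out.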
# [3] = qHTS assay to identify small molecule phospholipidosis (PLD) inducers (AID 1259344; active = well fitted curve in the direction sought with a large enough effect; an effect the other way counts as inactive or inconclusive)
# How it was run: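 Fluorescent phospholipid staining (LipidTOX Red) measured by automated microscopy in fixed HepG2 cells after 24 h treatment; nuclei counterstained with Hoechst 33342; amiodarone as reference inducer.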
# [4] = qHTS assay to identify small molecule HDAC inhibitors (AID 1259364); also: nearly all actives have a fitted effect of over 45% in size; also: potency is read from the fitted curve at half-maximal effect; as to activity change, negative = inhibition: top concentration of the series differs between compounds
# How it was run: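 Wild-type HCT-116 cells were plated overnight, exposed to compounds for 2 h at 37 °C, then given HDAC-Glo class I/II luminogenic reagent for 30 min at room temperature before luminescence was read.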
# [5] = qHTS assay to identify small molecule HDAC inhibitors - cell viability counter screen (AID 1259365); also: series mostly up to about 92 µM; nearly all actives have a fitted effect of over 50% in size
# How it was run: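 Wild-type HCT-116 cells were seeded at 1,500 per well, incubated overnight at 37 C, then exposed to compounds in DMSO for 2hr. Viability was read by CellTiter-Glo luminescence after 30min at room temperature.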
# [6] = qHTS assay to identify small molecule agonists of the sonic hedgehog signaling (Shh) pathway - cell viability counter screen (AID 1259366); also: nearly all actives have a fitted effect of over 50% in size
# How it was run: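 NIH/3T3-derived 3T3 Gli1-Luc cells (stable Gli1-responsive firefly luciferase reporter) were seeded, rested 4 hr at 37 C/5% CO2, then exposed to compounds in DMSO for 24 hr; viability was read by CellTiter-Fluor fluorescence in the same wells.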
# [7] = qHTS assay to identify small molecule agonists of the sonic hedgehog signaling (Shh) pathway (AID 1259368; calls by dose curve; also: series mostly up to about 92 µM; nearly all actives have a fitted effect of over 15% in size)
# How it was run: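 NIH/3T3-derived 3T3Gli1-Luc cells carrying a stably integrated Gli1 response element–firefly luciferase reporter were plated, left 4 hr at 37 C, then given compounds in DMSO for 24 hr. Luminescence was read 30 min after adding luciferase reagent.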
# [8] = qHTS assay to identify small molecule antagonists of the sonic hedgehog signaling (Shh) pathway (AID 1259369; calls by dose curve; also: nearly all actives have a fitted effect of over 45% in size; also: potency is read from the fitted curve at half-maximal effect)
# How it was run: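 NIH/3T3-derived 3T3Gli1-Luc cells with stably integrated Gli1-Luc reporter were preincubated 4hr at 37 C, then given compounds in DMSO plus Shh conditioned medium and incubated 24hr. Firefly luciferase luminescence read after 30min reagent at room temperature.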
# [9] = qHTS assay to identify small molecule agonists of the androgen receptor (AR) signaling pathway in the presence of an antagonist - cell viability counter screen (AID 1259379); also: nearly all actives have a fitted effect of over 25% in size; also: potency is read from the fitted curve at half-maximal effect; as to activity change, negative = cytotoxicity: series mostly up to about 92 µM
# How it was run: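 MDA-kb2 human breast carcinoma cells (stable MMTV-luciferase, AR/GR responsive) were seeded 3,000 cells/well, pre-incubated 5 hr at 37C without CO2, then given 3.0uM nilutamide and compounds at 15 concentrations for 16 hr. Viability was read by CellTiter-Fluor fluorescence.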
# [10] = qHTS assay to identify small molecule agonists of the estrogen receptor beta (ER-beta) signaling pathway - cell viability counter screen (AID 1259380); also: nearly all actives have a fitted effect of over 30% in size; also: potency is read from the fitted curve at half-maximal effect
# How it was run: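 ER-beta-UAS-bla HEK293T cells in medium with 2% charcoal-stripped FBS were preincubated 6 hr at 37C, dosed with compound in DMSO for 16 hr, then after the bla read, CellTiter-Glo was added for 30 min at room temperature; luminescence recorded.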
# [11] = qHTS assay to identify small molecule antagonists of the estrogen receptor beta (ER-beta) signaling pathway - cell viability counter screen (AID 1259382); also: nearly all actives have a fitted effect of over 55% in size; also: potency is read from the fitted curve at half-maximal effect; as to activity change, negative = cytotoxicity: series mostly up to about 92 µM
# How it was run: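 ER-beta-UAS-bla HEK293T cells (2,000/well, 2% charcoal-stripped FBS) were pre-incubated 6 hr at 37C, then given compound plus 1nM final 17-beta-estradiol for 16 hr. Viability was read in the same wells by CellTiter-Glo luminescence after 30 min at room temperature.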
# [12] = target: Estrogen receptor (Homo sapiens) (UniProt P03372); assay: qHTS assay to identify small molecule agonists of the estrogen receptor alpha (ER-alpha) signaling pathway in the presence of an antagonist (AID 1259383; calls by dose curve; also: top concentration of the series differs between compounds; nearly all actives have a fitted effect of over 15% in size)
# How it was run: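 VM7Luc4E2 cells (endogenous full-length ER-alpha, 4×ERE-luciferase) were precultured 5 days in phenol red-free medium with 10% charcoal-stripped FBS, given 10.0nM ICI-182,780 (final), then treated with compounds at 15 concentrations for 22hr at 37C; luminescence read with ONE-Glo.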
# [13] = qHTS assay to identify small molecule agonists or antagonists of the thyroid stimulating hormone receptor (TSHR) signaling pathway - wild type cell line counter screen (AID 1259384; calls by dose curve; also: potency is read from the fitted curve at half-maximal effect)
# How it was run: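 Counter screen in untransfected Hek293: compounds (15-point titration, triplicate) plus phosphodiesterase inhibitor Ro20-1724 added after 18 h plating; 30 min RT. Intracellular cAMP via competitive d2/cryptate immunoassay, 1 h incubation.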
# [14] = target: Thyrotropin receptor (Homo sapiens) (UniProt P16473); assay: qHTS assay to identify small molecule antagonists of the thyroid stimulating hormone receptor (TSHR) signaling pathway (AID 1259385; calls by dose curve; also: nearly all actives have a fitted effect of over 20% in size)
# How it was run: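 Antagonist mode: compound-treated TSHR-expressing HEK293 cells were stimulated with 1.5 ng/mL TSH (final) in presence of Ro20-1724 for 30 min at RT. HTRF cAMP detection after 1 h; each compound tested at 15 concentrations, triplicate.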
# [15] = qHTS assay to identify small molecule agonists of the estrogen receptor alpha (ER-alpha) signaling pathway in the presence of an antagonist - cell viability counter screen (AID 1259386); also: series mostly up to about 92 µM; nearly all actives have a fitted effect of over 30% in size
# How it was run: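 VM7Luc4E2 cells (endogenous full-length ER-alpha, 4×ERE-luciferase) were held 5 days in phenol red-free medium with 10% charcoal-stripped FBS, plated, then given 10.0nM ICI-182,780 and compounds at 15 concentrations for 22hr at 37C; viability read by CellTiter-Fluor fluorescence.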
# [16] = target: Androgen receptor (Homo sapiens) (UniProt P10275); assay: qHTS assay to identify small molecule antagonists of the androgen receptor (AR) signaling pathway using the MDA cell line in the presence of 0.5 nM R1881 (AID 1259243); also: nearly all actives have a fitted effect of over 50% in size; also: potency is read from the fitted curve at half-maximal effect
# How it was run: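 MDA-kb2 human breast carcinoma cells carrying an MMTV-luciferase reporter (AR- and GR-responsive) were plated, rested 5 hr at 37C, dosed with compounds, then stimulated with 0.5 nM R1881 (final) for 16 hr; luminescence was read after ONE-Glo.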
# [17] = target: Estrogen receptor beta (Homo sapiens) (UniProt Q92731); assay: qHTS assay to identify small molecule agonists of the estrogen receptor beta (ER-beta) signaling pathway (AID 1259377; active = well fitted activation curve with a large enough effect in the signal ratio in the repeat runs, not every such curve was filed as active; the % refers to the signal ratio)
# How it was run: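 ER-beta-UAS-bla HEK293T (GripTite) cells carrying a UAS-driven beta-lactamase reporter, in medium with 2% charcoal-stripped FBS, were exposed to compounds for 16 hr at 37C; LiveBLAzer B/G FRET substrate was then added and fluorescence read after 2 hours at room temperature.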
# [18] = target: Estrogen receptor beta (Homo sapiens) (UniProt Q92731); assay: qHTS assay to identify small molecule antagonists of the estrogen receptor beta (ER-beta) signaling pathway (AID 1259378; active = well fitted inhibition curve with a large enough effect in the signal ratio in the repeat runs, not every such curve was filed as active; the % refers to the signal ratio)
# How it was run: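 Antagonist mode: compounds added to beta-lactamase reporter HEK293T ER-beta-UAS cells stimulated with E2 (1nM final), 16 hr at 37C. LiveBLAzer B/G FRET substrate, 2 hours room temperature, fluorescence read-out.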
# [19] = target: Androgen receptor (Homo sapiens) (UniProt P10275); assay: qHTS assay to identify small molecule agonists of the androgen receptor (AR) signaling pathway in the presence of an antagonist (AID 1259381; calls by dose curve; also: nearly all actives have a fitted effect of over 15% in size)
# How it was run: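 MDA-kb2 human breast carcinoma cells carrying an MMTV-luciferase reporter (AR- and GR-responsive) were treated with compounds at 15 concentrations plus 3.0uM final nilutamide for 16hr at 37C without CO2; luminescence was read after ONE-Glo addition.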
# [20] = qHTS assay to identify small molecule antagonists of the sonic hedgehog signaling (Shh) pathway - cell viability counter screen (AID 1259367); also: nearly all actives have a fitted effect of over 55% in size
# How it was run: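 Using CellTiter-Fluor, viability of Gli1-Luc reporter 3T3 cells is read by fluorescence in the wells used for the Shh luciferase assay. Treatment lasts 23 hr with conditioned medium, then reagent 1 hr at 37C.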
# Sequence of Androgen receptor (Homo sapiens) (P10275 whole entry, looked up): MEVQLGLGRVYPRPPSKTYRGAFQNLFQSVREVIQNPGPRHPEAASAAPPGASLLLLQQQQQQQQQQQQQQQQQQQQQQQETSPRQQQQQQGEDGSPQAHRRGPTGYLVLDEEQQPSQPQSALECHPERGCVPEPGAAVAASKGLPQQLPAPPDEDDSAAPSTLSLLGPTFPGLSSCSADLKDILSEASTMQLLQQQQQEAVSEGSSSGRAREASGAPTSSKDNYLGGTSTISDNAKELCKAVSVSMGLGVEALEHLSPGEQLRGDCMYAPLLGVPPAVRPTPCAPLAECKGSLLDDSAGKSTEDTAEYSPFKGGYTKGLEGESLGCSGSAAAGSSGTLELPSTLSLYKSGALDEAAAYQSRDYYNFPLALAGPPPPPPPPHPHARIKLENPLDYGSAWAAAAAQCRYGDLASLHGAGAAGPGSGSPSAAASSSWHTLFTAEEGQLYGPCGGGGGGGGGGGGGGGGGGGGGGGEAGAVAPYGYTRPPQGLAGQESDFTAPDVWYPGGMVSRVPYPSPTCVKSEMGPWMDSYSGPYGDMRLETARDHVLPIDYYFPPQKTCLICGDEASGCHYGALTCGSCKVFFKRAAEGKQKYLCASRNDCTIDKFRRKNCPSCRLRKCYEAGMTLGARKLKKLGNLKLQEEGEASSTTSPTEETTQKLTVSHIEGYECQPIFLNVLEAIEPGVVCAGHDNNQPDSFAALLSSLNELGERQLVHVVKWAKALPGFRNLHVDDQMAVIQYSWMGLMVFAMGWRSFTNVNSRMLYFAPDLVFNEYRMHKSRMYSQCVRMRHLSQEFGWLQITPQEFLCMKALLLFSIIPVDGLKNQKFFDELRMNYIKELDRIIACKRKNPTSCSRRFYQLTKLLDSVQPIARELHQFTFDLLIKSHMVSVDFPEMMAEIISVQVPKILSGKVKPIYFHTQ
# Sequence of Estrogen receptor beta (Homo sapiens) (Q92731 whole entry, looked up): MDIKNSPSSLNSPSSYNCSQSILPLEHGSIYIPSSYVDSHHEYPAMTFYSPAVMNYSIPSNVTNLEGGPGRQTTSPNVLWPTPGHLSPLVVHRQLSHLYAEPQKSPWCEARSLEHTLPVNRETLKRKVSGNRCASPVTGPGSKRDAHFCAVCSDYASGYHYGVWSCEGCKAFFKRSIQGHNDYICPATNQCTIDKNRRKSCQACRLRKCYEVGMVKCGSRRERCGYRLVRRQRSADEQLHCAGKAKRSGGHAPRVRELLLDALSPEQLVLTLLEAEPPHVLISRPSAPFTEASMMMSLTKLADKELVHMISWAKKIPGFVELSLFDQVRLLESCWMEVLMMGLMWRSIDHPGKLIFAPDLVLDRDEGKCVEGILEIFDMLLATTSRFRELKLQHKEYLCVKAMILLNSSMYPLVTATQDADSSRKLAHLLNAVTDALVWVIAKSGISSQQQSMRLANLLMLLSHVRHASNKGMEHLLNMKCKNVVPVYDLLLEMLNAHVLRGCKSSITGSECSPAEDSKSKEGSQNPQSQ
# Sequence of Estrogen receptor (Homo sapiens) (P03372 whole entry, looked up): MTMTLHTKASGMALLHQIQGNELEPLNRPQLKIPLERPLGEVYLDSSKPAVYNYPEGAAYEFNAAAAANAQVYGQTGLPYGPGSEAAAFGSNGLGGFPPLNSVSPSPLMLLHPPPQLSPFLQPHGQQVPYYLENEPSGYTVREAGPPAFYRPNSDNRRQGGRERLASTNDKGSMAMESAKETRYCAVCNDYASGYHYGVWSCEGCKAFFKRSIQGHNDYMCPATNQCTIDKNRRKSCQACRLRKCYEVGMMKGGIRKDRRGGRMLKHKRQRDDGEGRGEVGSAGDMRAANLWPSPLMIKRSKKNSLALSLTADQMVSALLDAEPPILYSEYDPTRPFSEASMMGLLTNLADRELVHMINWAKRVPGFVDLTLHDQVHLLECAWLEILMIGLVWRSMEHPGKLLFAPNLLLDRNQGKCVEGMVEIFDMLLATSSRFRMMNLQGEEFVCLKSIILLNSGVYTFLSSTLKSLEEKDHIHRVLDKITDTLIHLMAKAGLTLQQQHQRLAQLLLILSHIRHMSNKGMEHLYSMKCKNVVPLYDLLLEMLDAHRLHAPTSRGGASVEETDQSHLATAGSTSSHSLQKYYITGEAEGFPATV
# Sequence of Thyrotropin receptor (Homo sapiens) (P16473 whole entry, looked up): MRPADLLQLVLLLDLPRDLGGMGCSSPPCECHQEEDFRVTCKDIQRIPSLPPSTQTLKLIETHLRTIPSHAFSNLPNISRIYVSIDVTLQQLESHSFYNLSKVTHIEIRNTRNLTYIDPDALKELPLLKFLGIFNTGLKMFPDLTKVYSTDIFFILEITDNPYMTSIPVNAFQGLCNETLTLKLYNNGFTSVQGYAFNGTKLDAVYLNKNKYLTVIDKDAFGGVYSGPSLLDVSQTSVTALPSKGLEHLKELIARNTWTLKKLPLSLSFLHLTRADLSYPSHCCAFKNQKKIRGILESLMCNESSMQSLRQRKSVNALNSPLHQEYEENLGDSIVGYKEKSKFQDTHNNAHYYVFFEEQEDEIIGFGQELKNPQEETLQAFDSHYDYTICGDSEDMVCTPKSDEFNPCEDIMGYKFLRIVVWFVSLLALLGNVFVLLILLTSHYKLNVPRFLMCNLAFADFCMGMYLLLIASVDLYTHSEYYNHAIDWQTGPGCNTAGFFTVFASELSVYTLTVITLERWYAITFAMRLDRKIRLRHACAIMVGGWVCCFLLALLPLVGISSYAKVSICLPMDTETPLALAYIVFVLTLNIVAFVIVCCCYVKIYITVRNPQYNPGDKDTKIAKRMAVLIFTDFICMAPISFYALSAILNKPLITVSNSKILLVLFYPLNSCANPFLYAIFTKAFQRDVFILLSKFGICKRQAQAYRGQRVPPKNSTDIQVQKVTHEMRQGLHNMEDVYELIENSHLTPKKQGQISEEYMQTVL
smiles,measurement,setting,value
CNC[C@H](O)c1ccc(O)c(O)c1,Potency,[1],inactive
same,Potency,[2],inactive
same,Potency,[3],inactive
same,Potency,[4],inactive
same,outcome,[5],inactive
same,Potency,[6],inactive
same,Potency,[7],inactive
same,Potency,[8],17.2 µM (active)
same,"activity change, negative = inhibition",[8],-2.86% [at 19 µM]
same,Potency,[9],inactive
same,Potency,[10],inactive
same,Potency,[11],inactive
same,Potency,[12],inactive
same,Potency,[13],1.66 µM (active) and 111 nM (active)
same,Potency,[14],inactive
same,"activity change, negative = cytotoxicity",[15],-2.01% [at 19 µM]
CCc1cccc2c3c([nH]c12)C(CC)(CC(=O)O)OCC3 (stereo unspecified),Potency,[1],inactive
same,Potency,[16],inactive
same,Potency,[2],inactive
same,Potency,[3],inactive
same,Potency,[4],inactive
same,outcome,[5],inactive
same,Potency,[6],inactive
same,Potency,[7],inactive
same,Potency,[8],inactive
same,Potency,[17],inactive
same,Potency,[18],inactive
same,Potency,[9],inactive
same,Potency,[10],inactive
same,Potency,[19],inactive
same,Potency,[11],inactive
same,Potency,[12],inactive
same,Potency,[13],inactive
same,Potency,[14],inactive
same,Potency,[15],inactive
c1ccc2c(c1)[nH]c1ccccc12,Potency,[1],inactive
same,Potency,[16],8.49 µM (active) and 8.63 µM (active)
same,Potency,[2],inactive
same,outcome,[5],inactive
same,Potency,[6],inactive
same,Potency,[20],inactive
same,Potency,[7],inactive
same,Potency,[8],inactive
same,Potency,[17],inactive
same,Potency,[18],inactive
same,Potency,[9],inactive
same,Potency,[10],inactive
same,Potency,[19],inactive
same,Potency,[11],inactive
same,Potency,[12],inactive
same,Potency,[15],inactive
Brc1nc2ccccc2s1,Potency,[1],inactive
same,Potency,[2],inactive
same,Potency,[4],inactive
same,outcome,[5],inactive
same,Potency,[6],inactive
same,Potency,[20],inactive
same,Potency,[7],inactive
same,Potency,[8],inactive
same,Potency,[17],inactive
same,Potency,[18],inactive
same,Potency,[9],inactive
same,Potency,[10],inactive
same,Potency,[11],inactive
same,Potency,[12],inactive
same,Potency,[13],inactive
same,Potency,[14],inactive
same,Potency,[15],inactive
C=C[C@@]1(C)CC(=O)[C@]2(O)[C@@]3(C)[C@@H](O)CCC(C)(C)[C@@H]3[C@H](O)[C@H](OC(C)=O)[C@@]2(C)O1,Potency,[1],inactive
same,Potency,[2],15.4 µM (active) and 7.5 µM (active)
same,Potency,[3],inactive
same,outcome,[5],inactive
same,Potency,[7],inactive
same,Potency,[8],2.4 nM (active) and 211 nM (active)
same,Potency,[17],inactive
same,Potency,[9],48.6 µM (active)
same,Potency,[10],19.3 µM (active) and 11.9 µM (active)
same,Potency,[11],21.7 µM (active) and 15 µM (active)
same,Potency,[12],inactive
same,Potency,[13],63.6 nM (active) and 256 nM (active)
same,Potency,[15],inactive
COc1ccc2nc(N)sc2c1,Potency,[1],inactive
same,Potency,[16],inactive
same,Potency,[2],inactive
same,Potency,[4],27.3 µM (active) and 24.3 µM (active)
same,outcome,[5],inactive
same,Potency,[6],inactive
same,Potency,[20],inactive
same,Potency,[7],inactive
same,Potency,[8],inactive
same,Potency,[17],inactive
same,Potency,[18],inactive
same,Potency,[9],inactive
same,Potency,[10],inactive
same,Potency,[19],inactive
same,Potency,[11],inactive
same,Potency,[13],inactive
same,Potency,[15],inactive
c1ccc2c(c1)ccc1ncccc12,Potency,[1],inactive
same,Potency,[16],3.83 µM (active) and 5.45 µM (active)
same,Potency,[2],inactive
same,Potency,[4],inactive
same,outcome,[5],inactive
same,Potency,[6],inactive
same,Potency,[20],inactive
same,Potency,[7],inactive
same,Potency,[8],inactive
same,Potency,[17],inactive
same,Potency,[18],inactive
same,Potency,[9],inactive
same,Potency,[10],inactive
same,Potency,[19],inactive
same,Potency,[11],inactive
same,Potency,[13],inactive
same,Potency,[14],inactive
same,Potency,[15],inactive
